Compounds without any hit were thinned out: in the full panel of roughly 79,000, 15% have a hit. Cut-off read from the data, not from the text of the source: active = growth inhibition above about 70%; inactive = the rest. Where a SMILES comes first, the peptide text is derived from it. The star is where a group is joined. Boc = CC(C)(C)OC(=O)*; OcHex = C1CCC(O*)CC1
Tests used:
[1] = NCI Yeast Anticancer Drug Screen. Data for the rad50 strain (AID 155);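 note: 0% = growth of vehicle-only cultures of the same strain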; settings: S. cerevisiae rad50 strain growth inhibition; at 50.0 µM; stronger effect = higher value
Summary of the method: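 Yeast carrying a defined DNA repair defect were exposed to test compounds, and growth was compared with vehicle-treated controls to give percent inhibition.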

[2] = NCI Yeast Anticancer Drug Screen. Data for the mec2-1 strain (AID 157); settings: S. cerevisiae mec2-1 strain, at 50.0 µM, stronger effect = higher value
Summary of the method: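 Vehicle-treated cultures served as reference for growth inhibition of compound-exposed mec2-1 yeast.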

[3] = NCI Yeast Anticancer Drug Screen. Data for the sgs1 mgt1 strain (AID 161);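 note: 0% = growth of cultures given vehicle only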; settings: S. cerevisiae sgs1 mgt1 strain, at 50.0 µM, stronger effect = higher value
Summary of the method: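 Read-out: growth inhibition vs vehicle controls. Cells: mutant yeast strain deficient in DNA damage repair.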

[4] = NCI Yeast Anticancer Drug Screen. Data for the cln2 rad14 strain (AID 165);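 note: 0% = growth equal to vehicle treated cultures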; settings: S. cerevisiae cln2 rad14 strain, at 50.0 µM, stronger effect = higher value
Summary of the method: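 Each compound was tested on cln2 rad14 yeast. Inhibition of growth was calculated against vehicle-exposed controls.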

[5] = NCI Yeast Anticancer Drug Screen. Data for the bub3 strain (AID 167); settings: S. cerevisiae bub3 mutant strain, at 50.0 µM, stronger effect = higher value
Summary of the method: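 Compounds were applied to a genetically altered yeast strain carrying a cell-cycle control defect. Growth inhibition was scored against vehicle-treated controls.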

[6] = NCI Yeast Anticancer Drug Screen. Data for the mlh1 rad18 strain (AID 175); settings: S. cerevisiae mlh1 rad18 strain growth inhibition; at 50.0 µM; stronger effect = higher value
Summary of the method: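 Vehicle-treated cultures served as the reference for growth inhibition in a yeast strain carrying DNA damage repair alterations exposed to each compound.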

Measured: growth inhibition

CCOC(=O)NC(=S)NC(C)c1ccccc1 (configuration not stated)
inactive: [1] -10.2% | [2] 10.6% | [3] 35.5% | [4] -8.85% | [5] 15% | [6] 1.15%

Nc1c(F)c(F)cc(F)c1[N+](=O)[O-]
inactive: [1] 2.6% | [2] -2.7% | [3] 2.55% | [4] 7.6% | [5] 9.6% | [6] 4.35%

O=C1C=Cc2ccccc2/C1=C/c1nc(-c2ccc(Cl)cc2)oc1O
inactive: [1] -3.2% | [2] 7.05% | [3] -8.75% | [4] -1.2% | [5] 6.9% | [6] -13.3%

CC(C)(O)c1cc(Cl)ccc1Sc1ccccc1
inactive: [1] -20.6% | [2] -15.2% | [3] -8.85% | [4] 13.7% | [5] 4.85% | [6] -8.2%

NC(N)=NC(N)=Nc1ccccc1
inactive: [1] -15.9% | [2] 14.8% | [3] -1.8% | [4] -5.9% | [5] 1.15% | [6] 11.6%

CCOC(=O)C(=CNC(=S)Nc1ccc(Cl)c(Cl)c1)C(=O)OCC
inactive: [1] 53.5% | [2] 39.5% | [3] 59.7% | [4] 45.6% | [5] 39% | [6] 67.5%

CCOC(=O)c1ccc(N(CC(O)CN)S(=O)(=O)c2ccc(C)cc2)cc1 (configuration not stated)
inactive: [1] 5.7% | [2] -9.5% | [3] -11.2% | [4] 4.15% | [5] 3.5% | [6] -1.5%

CN1c2ccccc2C2CC(CC#N)CC(=O)C21 (configuration not stated)
inactive: [1] 18.9% | [2] 13.7% | [3] -8.1% | [4] -12.2% | [5] -20.2% | [6] 20.2%

N#CSC1C=CS(=O)(=O)C1 (configuration not stated)
inactive: [1] 44.6% | [2] 4.05% | [3] 19.6% | [4] -44.1% | [5] 3.55% | [6] 58.8%

COc1cc(C(=O)C/C(CCCC(=O)Nc2ccccc2[N+](=O)[O-])=N/NC(=O)c2cc3ccccc3cc2O)ccc1O
inactive: [1] 12.9% | [2] 28.1% | [3] -9.75% | [4] 23.3% | [5] 1.4% | [6] 7.85%

COc1cccc(CCO)c1OC
inactive: [1] 1.3% | [2] -13.2% | [3] 10.9% | [4] -10.4% | [5] 5.2% | [6] 10.9%

CCC1(C)C(=O)c2ccccc2N(C)C1=O (configuration not stated)
inactive: [1] -5.55% | [2] -10.1% | [3] -9.5% | [4] -37.9% | [5] 5% | [6] -6.25%

CCOC(=O)C(Cc1ccc([N+](=O)[O-])cc1)NC(=O)CC1c2ccccc2-c2ccccc21 (configuration not stated)
inactive: [1] -10.1% | [2] 1.05% | [3] 3.4% | [4] -35% | [5] -9.9% | [6] -8.95%

CC(=O)OCC(OC(C)=O)C1OC2OC(C)(C)OC2C1OS(C)(=O)=O (configuration not stated)
inactive: [1] 15.2% | [2] 10.3% | [3] 17.6% | [4] -27.6% | [5] 28.6% | [6] 4.95%

COc1cccc(N=Cc2ccc(C=Nc3cccc(OC)c3)cc2)c1
inactive: [1] 5.95% | [2] -9.1% | [3] 11.1% | [4] -9.35% | [5] 27.7% | [6] -12.4%

CN(C)c1ccc(N=Nc2cccc3ccoc23)cc1
inactive: [1] 11.6% | [2] -23.6% | [3] 9.9% | [4] -28.3% | [5] 14.9% | [6] 14%

CC1(C)OC2C(C3N(c4ccccc4)CCN3c3ccccc3)OC(n3ccc(=O)[nH]c3=O)C2O1 (configuration not stated)
inactive: [1] -37.4% | [2] -5.85% | [3] -8.35% | [4] 14.1% | [5] -2.5% | [6] -12.7%

O=C(NC(c1ccccc1)C(Cl)(Cl)c1ccccc1)c1ccccc1 (configuration not stated)
inactive: [1] 21.8% | [2] -7.5% | [3] 6.4% | [4] -0.2% | [5] 22.9% | [6] 23.3%

COc1ccccc1CNCCCCCCNCCSSCCNCCCCCCNCc1ccccc1OC
inactive: [1] 6.55% | [2] 5.1% | [3] 7.4% | [4] -36.7% | [5] -2.35% | [6] 32.5%

Cc1cc(Br)c(I)c([N+](=O)[O-])c1
inactive: [1] 34.5% | [2] 27.6% | [3] 17.8% | [4] 13.3% | [5] 7.45% | [6] 6.25%

O=[N+]([O-])c1ccccc1-c1ccccc1CO
inactive: [1] -22% | [2] -19.2% | [3] -41.4% | [4] -23.4% | [5] -18.4% | [6] -28.9%

CCCC(=O)OC1CCCC1
inactive: [1] 27.9% | [2] 27.8% | [3] 20.4% | [4] 24.1% | [5] 21.8% | [6] 28.7%

C/C(=C/c1c(C)c([N+](=O)[O-])c(C)c(C)c1[N+](=O)[O-])C(=O)O
inactive: [1] -3.3% | [2] 38.8% | [3] 14.7% | [4] 11.4% | [5] 30.9% | [6] 37%

CC(=O)CC(C)(C)S(=O)(=O)Cc1ccccc1
inactive: [1] -3.4% | [2] 11.2% | [3] 6.9% | [4] -5.85% | [5] 19.4% | [6] 6.3%

OC(CCNC12CC3CC(CC(C3)C1)C2)c1ccccc1 (configuration not stated)
inactive: [1] 29.8% | [2] 22.4% | [3] 59.2% | [4] 50.5% | [5] 33.4% | [6] 53.6%

Cc1nc(CO)cc(=O)[nH]1
inactive: [1] 19.6% | [2] -5.5% | [3] 12.2% | [4] 9.85% | [5] -25.4% | [6] 14.1%

O=C1C2C(C(=O)N1c1ccccc1)C1(c3cccnc3)NC(=O)C2(Cc2cccnc2)c2ccccc21 (configuration not stated)
inactive: [1] 12.6% | [2] -5.85% | [3] 8.95% | [4] 19.7% | [5] -1.55% | [6] 13.5%

NNC(=O)N/N=C/c1cccc(O)c1
inactive: [1] -11.7% | [2] -2.35% | [3] -21.4% | [4] -12.1% | [5] 1.1% | [6] -19.4%

CC/C(SC)=[N+](\C)[O-]
inactive: [1] 3.9% | [2] -6.9% | [3] -23.1% | [4] -5.6% | [5] -20.4% | [6] 4.25%

O=C1OC(C(=O)O)Cc2ccccc21 (configuration not stated)
inactive: [1] -16.1% | [2] -15.2% | [3] -3.15% | [4] -5.1% | [5] -2.3% | [6] -13.3%

CC(C)(C)c1cc(C(=S)N2CCN(C(=S)c3cc(C(C)(C)C)c(O)c(C(C)(C)C)c3)CC2)cc(C(C)(C)C)c1O
inactive: [1] 4.05% | [2] -10.7% | [3] -10.9% | [4] -48.5% | [5] 2.45% | [6] -16.9%

CC(=O)Nc1ccc(S(=O)(=O)Nc2c(N)[nH]c(=S)[nH]c2=O)cc1
inactive: [1] 14% | [2] 3.9% | [3] 1.25% | [4] -3.75% | [5] 9.5% | [6] 9.45%

CC1(C)[C@H](C(=O)O)N2C(=O)[C@@H](NC(=O)C(c3ccccc3)c3ccccc3)[C@H]2S1=O (some centres not stated)
inactive: [1] -53.5% | [2] -8.25% | [3] -10.4% | [4] 3.65% | [5] -3.9% | [6] 4.85%

O=C1NC(c2ccccc2)(c2ccccc2)C(=O)N1CCCCCCN1C(=O)NC(c2ccccc2)(c2ccccc2)C1=O
inactive: [1] 8.35% | [2] 3.45% | [3] 4% | [4] 0.25% | [5] -7.15% | [6] 18.2%

CC(C)CC(NC(=O)OC(C)(C)C)C(=O)NC(CCC(=O)OC1CCCCC1)C(N)=O (stereo not drawn) (Boc-Leu-Glu(OcHex)-NH2; configuration not given here)
inactive: [1] -4.8% | [2] -12.4% | [3] -8% | [4] 1.5% | [5] 3.4% | [6] 8.75%

COC1C2C[C@@H](O)CCC2C(C(=O)OCCl)C[C@H]1O (some centres not stated)
inactive: [1] -12.4% | [2] -6.9% | [3] -11% | [4] -27.2% | [5] -10.6% | [6] -30.2%

COC(=O)C1=C(\N2CCOCC2)CCCC/C=C\1C(=O)OC
inactive: [1] -2.55% | [2] 1.15% | [3] -4.9% | [4] -10.3% | [5] 3.65% | [6] -4.5%
